Legend:
[1] = target: Serine/threonine-protein kinase PLK3 (Homo sapiens) (UniProt Q9H4B4); settings: at 1 µM
[2] = target: Serine/threonine-protein kinase PLK3 (Homo sapiens) (UniProt Q9H4B4); settings: at 10 µM
[3] = target: T1, cAMP-dependent protein kinase catalytic subunit PRKX (Homo sapiens) (UniProt P51817); settings: at 1 µM
T1 sequence (whole entry): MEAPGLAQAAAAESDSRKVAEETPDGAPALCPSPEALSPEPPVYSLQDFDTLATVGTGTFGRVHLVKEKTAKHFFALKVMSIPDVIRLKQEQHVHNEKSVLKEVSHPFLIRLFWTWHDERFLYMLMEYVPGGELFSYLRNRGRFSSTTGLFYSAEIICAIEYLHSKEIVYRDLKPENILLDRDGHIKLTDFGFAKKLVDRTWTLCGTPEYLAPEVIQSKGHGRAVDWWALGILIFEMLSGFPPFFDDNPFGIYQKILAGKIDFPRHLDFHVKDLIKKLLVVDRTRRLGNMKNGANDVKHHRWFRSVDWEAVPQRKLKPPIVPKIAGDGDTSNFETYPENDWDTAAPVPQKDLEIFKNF

[4] = target: T1, cAMP-dependent protein kinase catalytic subunit PRKX (Homo sapiens); settings: at 10 µM
[5] = target: Protein-tyrosine kinase 2-beta (Homo sapiens) (UniProt Q14289); settings: at 1 µM
[6] = target: Receptor-interacting serine/threonine-protein kinase 2 (Homo sapiens) (UniProt O43353); settings: at 1 µM
Sequence of Receptor-interacting serine/threonine-protein kinase 2 (Homo sapiens) (O43353 whole entry): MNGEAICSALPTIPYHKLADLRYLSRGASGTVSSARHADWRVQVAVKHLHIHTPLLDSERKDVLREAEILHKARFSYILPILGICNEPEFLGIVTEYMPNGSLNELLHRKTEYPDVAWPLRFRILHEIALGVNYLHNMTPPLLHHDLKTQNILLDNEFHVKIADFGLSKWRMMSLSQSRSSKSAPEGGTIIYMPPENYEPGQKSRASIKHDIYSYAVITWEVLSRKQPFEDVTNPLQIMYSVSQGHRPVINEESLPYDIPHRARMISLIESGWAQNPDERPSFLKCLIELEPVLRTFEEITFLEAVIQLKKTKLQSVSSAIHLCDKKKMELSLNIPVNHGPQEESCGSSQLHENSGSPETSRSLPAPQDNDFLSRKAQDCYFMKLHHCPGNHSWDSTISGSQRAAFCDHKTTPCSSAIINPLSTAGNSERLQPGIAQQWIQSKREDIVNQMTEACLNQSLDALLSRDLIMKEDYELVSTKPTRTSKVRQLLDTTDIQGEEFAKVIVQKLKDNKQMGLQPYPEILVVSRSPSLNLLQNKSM

[7] = target: Receptor-interacting serine/threonine-protein kinase 2 (Homo sapiens) (UniProt O43353); settings: at 10 µM
[8] = target: Rho-associated protein kinase 1 (Homo sapiens) (UniProt Q13464); settings: at 1 µM
[9] = target: Rho-associated protein kinase 1 (Homo sapiens) (UniProt Q13464); settings: at 10 µM
[10] = target: Rho-associated protein kinase 2 (Homo sapiens) (UniProt O75116); settings: at 1 µM
Sequence of Rho-associated protein kinase 2 (Homo sapiens) (O75116 whole entry, looked up): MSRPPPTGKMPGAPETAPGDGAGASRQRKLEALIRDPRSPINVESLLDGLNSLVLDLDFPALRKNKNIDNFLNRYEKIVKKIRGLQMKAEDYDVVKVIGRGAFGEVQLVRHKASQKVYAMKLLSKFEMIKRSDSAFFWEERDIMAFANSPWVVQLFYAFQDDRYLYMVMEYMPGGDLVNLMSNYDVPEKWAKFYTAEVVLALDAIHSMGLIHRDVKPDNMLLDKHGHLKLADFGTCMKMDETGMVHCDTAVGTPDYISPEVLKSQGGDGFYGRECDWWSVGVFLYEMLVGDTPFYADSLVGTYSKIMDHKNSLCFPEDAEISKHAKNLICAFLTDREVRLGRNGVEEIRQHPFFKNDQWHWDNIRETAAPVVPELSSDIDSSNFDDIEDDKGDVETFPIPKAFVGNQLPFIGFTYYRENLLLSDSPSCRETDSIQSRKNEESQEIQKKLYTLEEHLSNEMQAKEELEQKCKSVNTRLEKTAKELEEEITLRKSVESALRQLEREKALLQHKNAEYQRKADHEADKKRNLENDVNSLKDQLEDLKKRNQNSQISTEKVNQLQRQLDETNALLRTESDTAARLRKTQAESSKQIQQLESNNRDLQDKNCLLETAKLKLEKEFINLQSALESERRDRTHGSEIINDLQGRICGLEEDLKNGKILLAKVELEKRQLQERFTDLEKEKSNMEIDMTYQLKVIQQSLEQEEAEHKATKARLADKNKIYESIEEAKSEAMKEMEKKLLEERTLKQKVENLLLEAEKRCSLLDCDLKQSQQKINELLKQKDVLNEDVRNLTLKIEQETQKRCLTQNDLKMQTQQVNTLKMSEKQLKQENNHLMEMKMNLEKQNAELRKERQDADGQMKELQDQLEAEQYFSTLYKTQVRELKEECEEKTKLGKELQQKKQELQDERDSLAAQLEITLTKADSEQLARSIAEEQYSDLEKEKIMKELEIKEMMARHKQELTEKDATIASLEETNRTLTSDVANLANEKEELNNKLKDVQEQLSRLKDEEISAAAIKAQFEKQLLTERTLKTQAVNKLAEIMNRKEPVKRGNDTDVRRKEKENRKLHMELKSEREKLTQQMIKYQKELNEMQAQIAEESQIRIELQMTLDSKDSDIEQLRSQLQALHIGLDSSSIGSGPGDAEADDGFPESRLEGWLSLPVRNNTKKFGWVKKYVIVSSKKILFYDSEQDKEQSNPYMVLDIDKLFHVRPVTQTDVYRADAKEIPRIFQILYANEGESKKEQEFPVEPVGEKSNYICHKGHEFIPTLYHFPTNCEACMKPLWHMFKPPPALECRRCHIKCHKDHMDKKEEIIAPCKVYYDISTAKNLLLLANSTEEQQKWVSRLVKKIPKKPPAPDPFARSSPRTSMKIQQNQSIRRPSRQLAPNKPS

[11] = target: Rho-associated protein kinase 2 (Homo sapiens) (UniProt O75116); settings: at 10 µM
[12] = target: Proto-oncogene tyrosine-protein kinase receptor Ret (Homo sapiens) (UniProt P07949); settings: at 1 µM
Sequence of Proto-oncogene tyrosine-protein kinase receptor Ret (Homo sapiens) (P07949 whole entry): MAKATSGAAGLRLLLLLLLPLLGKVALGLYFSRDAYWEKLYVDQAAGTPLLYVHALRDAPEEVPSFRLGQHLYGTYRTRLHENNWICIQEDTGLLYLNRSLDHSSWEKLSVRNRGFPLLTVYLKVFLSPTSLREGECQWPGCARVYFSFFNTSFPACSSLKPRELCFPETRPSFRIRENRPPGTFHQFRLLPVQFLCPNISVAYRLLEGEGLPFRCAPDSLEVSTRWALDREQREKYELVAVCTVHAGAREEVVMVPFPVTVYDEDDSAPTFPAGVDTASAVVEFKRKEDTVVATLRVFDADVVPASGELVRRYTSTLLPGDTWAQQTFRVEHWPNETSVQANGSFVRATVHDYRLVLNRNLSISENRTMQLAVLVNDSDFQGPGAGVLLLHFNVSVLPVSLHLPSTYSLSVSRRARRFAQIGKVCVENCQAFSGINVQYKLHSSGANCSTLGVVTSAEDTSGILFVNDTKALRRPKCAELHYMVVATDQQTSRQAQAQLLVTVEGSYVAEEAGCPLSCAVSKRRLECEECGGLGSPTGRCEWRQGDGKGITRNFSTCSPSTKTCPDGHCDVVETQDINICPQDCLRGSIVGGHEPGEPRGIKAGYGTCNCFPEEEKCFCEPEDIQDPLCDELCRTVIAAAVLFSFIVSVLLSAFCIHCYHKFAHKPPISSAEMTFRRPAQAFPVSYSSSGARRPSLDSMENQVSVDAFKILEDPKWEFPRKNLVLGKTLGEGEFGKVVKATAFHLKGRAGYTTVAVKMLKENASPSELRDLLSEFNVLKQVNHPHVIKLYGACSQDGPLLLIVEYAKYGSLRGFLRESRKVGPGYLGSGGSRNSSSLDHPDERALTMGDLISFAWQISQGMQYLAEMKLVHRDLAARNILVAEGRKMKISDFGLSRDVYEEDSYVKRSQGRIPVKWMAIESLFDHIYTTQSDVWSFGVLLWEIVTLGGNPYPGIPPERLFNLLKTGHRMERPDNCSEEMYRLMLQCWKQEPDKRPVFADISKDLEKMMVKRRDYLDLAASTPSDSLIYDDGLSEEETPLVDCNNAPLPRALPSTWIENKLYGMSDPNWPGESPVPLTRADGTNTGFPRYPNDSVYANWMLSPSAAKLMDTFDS

[13] = target: Proto-oncogene tyrosine-protein kinase receptor Ret (Homo sapiens) (UniProt P07949); settings: at 10 µM
[14] = target: Macrophage-stimulating protein receptor (Homo sapiens) (UniProt Q04912); settings: at 1 µM
Sequence of Macrophage-stimulating protein receptor (Homo sapiens) (Q04912 25-304 limits assumed): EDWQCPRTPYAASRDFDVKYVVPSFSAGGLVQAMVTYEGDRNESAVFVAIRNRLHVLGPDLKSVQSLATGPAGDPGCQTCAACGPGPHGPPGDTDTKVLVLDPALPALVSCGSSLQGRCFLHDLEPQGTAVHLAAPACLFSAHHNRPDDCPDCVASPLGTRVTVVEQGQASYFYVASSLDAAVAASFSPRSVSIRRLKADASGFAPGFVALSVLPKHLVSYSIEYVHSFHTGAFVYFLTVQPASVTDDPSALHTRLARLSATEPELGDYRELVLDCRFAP
Sequence of Macrophage-stimulating protein receptor (Homo sapiens) (Q04912 310-1400 limits assumed): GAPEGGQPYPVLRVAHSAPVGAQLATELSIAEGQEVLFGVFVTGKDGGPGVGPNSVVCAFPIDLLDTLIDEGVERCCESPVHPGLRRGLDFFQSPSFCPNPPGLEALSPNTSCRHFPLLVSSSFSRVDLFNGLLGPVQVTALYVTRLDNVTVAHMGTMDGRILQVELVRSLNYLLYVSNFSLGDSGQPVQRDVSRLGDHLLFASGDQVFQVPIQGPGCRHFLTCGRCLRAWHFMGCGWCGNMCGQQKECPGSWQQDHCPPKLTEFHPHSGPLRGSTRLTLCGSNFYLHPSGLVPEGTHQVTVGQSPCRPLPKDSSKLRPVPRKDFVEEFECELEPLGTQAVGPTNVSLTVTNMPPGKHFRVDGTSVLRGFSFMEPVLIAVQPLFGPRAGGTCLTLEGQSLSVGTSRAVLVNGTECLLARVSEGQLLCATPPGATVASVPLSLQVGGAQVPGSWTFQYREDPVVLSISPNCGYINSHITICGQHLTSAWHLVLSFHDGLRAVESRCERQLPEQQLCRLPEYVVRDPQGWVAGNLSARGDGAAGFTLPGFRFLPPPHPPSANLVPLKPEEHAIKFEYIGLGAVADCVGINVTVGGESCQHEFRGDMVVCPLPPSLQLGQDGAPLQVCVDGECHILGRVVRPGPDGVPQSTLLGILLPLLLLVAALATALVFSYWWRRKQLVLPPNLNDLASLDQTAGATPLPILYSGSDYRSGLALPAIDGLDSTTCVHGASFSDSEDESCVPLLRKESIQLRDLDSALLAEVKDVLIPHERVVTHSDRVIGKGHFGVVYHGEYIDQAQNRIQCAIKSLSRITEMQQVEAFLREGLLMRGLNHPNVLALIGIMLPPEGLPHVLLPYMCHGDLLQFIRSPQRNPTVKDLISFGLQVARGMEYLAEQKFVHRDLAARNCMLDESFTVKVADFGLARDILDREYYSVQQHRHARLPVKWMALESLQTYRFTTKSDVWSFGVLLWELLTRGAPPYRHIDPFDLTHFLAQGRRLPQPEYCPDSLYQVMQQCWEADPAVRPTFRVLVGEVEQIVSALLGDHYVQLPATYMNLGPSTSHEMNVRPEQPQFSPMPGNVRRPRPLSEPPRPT

[15] = target: Macrophage-stimulating protein receptor (Homo sapiens) (UniProt Q04912); settings: at 10 µM
[16] = target: Proto-oncogene tyrosine-protein kinase ROS (Homo sapiens) (UniProt P08922); settings: at 1 µM
[17] = target: Proto-oncogene tyrosine-protein kinase ROS (Homo sapiens) (UniProt P08922); settings: at 10 µM
[18] = target: T2, Tyrosine-protein kinase receptor TYRO3 (Homo sapiens) (UniProt Q06418); settings: at 1 µM
T2 sequence (whole entry): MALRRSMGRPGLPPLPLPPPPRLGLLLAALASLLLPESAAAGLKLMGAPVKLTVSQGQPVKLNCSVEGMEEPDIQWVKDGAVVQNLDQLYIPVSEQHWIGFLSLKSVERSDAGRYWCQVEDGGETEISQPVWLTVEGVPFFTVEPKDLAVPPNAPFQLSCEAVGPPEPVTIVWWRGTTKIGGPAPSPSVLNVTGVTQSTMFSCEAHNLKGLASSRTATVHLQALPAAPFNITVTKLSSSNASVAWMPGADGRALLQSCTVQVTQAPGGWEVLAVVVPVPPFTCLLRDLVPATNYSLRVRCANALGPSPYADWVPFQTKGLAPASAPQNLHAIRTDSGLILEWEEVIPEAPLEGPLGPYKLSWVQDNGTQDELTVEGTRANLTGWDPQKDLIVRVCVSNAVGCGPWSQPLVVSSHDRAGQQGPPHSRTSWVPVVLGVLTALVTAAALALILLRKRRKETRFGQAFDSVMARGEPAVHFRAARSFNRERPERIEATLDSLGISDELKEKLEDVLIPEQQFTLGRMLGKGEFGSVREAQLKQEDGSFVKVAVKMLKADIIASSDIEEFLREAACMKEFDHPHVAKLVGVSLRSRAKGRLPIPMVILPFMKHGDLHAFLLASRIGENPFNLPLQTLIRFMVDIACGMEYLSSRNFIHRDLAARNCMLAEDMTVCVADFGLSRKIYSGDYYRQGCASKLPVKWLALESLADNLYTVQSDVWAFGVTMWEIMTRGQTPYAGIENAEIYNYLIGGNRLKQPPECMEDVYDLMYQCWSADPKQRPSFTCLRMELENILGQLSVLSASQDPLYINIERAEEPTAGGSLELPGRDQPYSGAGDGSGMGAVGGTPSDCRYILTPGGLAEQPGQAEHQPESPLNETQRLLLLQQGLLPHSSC

[19] = target: T2, Tyrosine-protein kinase receptor TYRO3 (Homo sapiens); settings: at 10 µM
[20] = target: Protein-tyrosine kinase 2-beta (Homo sapiens) (UniProt Q14289); settings: at 10 µM

Sequence of Serine/threonine-protein kinase PLK3 (Homo sapiens) (Q9H4B4 whole entry, looked up): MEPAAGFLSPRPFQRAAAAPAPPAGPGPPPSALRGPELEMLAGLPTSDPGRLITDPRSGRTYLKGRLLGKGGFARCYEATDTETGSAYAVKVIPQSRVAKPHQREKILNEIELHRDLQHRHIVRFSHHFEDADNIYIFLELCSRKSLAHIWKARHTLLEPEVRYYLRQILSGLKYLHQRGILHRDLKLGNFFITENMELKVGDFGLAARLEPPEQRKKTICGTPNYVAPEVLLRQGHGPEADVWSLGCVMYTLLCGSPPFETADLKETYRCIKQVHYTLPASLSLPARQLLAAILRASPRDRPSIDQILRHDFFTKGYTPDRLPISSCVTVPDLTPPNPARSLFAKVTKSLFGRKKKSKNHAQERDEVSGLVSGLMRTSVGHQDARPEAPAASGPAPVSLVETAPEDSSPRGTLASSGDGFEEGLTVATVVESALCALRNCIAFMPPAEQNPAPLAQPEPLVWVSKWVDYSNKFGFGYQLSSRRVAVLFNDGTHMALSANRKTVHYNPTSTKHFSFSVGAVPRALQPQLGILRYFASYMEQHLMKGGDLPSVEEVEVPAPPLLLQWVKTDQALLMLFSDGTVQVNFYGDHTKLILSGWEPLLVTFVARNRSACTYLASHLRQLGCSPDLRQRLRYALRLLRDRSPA

Compound	residual activity [1]	residual activity [2] [%]	residual activity [3] [%]	residual activity [4] [%]	residual activity [5] [%]	residual activity [6] [%]	residual activity [7] [%]	residual activity [8] [%]	residual activity [9] [%]	residual activity [10] [%]	residual activity [11] [%]	residual activity [12] [%]	residual activity [13] [%]	residual activity [14] [%]	residual activity [15] [%]	residual activity [16] [%]	residual activity [17] [%]	residual activity [18] [%]	residual activity [19] [%]	residual activity [20] [%]
CC#CC(=O)Nc1cc2c(Nc3ccc(F)c(Cl)c3)ncnc2cn1	96% (inactive)	82	100	93	120	82	60	99	116	92	77	100	104	101	76	94	92	85	82	–
Nc1cccc(-c2cc3c(Oc4cccc(O)c4)ncnc3[nH]2)c1	99% (inactive)	74	85	70	25	18	11	–	97	93	87	2	0	83	40	98	60	6	0	5
COc1cccc(-c2cc(=O)c3ccccc3o2)c1N	111% (inactive)	–	90	33	106	92	106	117	100	97	96	114	83	93	97	106	97	78	122	112
N#CC(C#N)=C(N)/C(C#N)=C/c1ccc(O)cc1	79% (inactive)	27	99	100	129	–	64	–	–	–	–	–	–	–	100	95	92	–	–	94
C[C@@H](N)[C@H]1CC[C@H](C(=O)Nc2ccncc2)CC1	108% (inactive)	96	72	24	–	96	–	77	31	19	4	–	–	–	101	104	105	123	124	–
Cn1nc2c3c(cccc31)C(=O)c1ccccc1-2	100% (inactive)	90	72	86	106	89	89	–	97	104	89	93	63	–	–	97	88	96	97	76
Cc1cccc(-c2[nH]c(C(C)(C)C)nc2-c2ccc3c(c2)OCO3)n1	98% (inactive)	88	–	–	–	59	21	–	–	103	82	98	107	–	–	91	94	97	–	103
Oc1c2ccccc2c2c3c(cccc13)N=N2	94% (inactive)	82	86	70	68	70	52	–	95	74	39	43	11	78	51	93	85	97	81	23
Nc1nc(Nc2ccc(S(N)(=O)=O)cc2)nn1C(=S)Nc1c(F)cccc1F	90% (inactive)	91	44	7	4	16	29	6	1	0	1	2	-1	7	2	70	16	14	-1	1
O=[N+]([O-])c1ccc(-c2nc(-c3ccc(F)cc3)c(-c3ccncc3)[nH]2)cc1	–	108	132	26	114	19	25	122	118	87	94	78	73	90	90	104	91	86	111	105
COc1cc2ncnc(N3CCN(C(=O)Nc4ccc(Oc5ccccc5)cc4)CC3)c2cc1OC	90% (inactive)	92	77	113	122	84	70	124	–	98	87	101	82	74	20	81	86	97	95	104
COc1ccc(OC)c2c(=S)c3ccccc3[nH]c12	99% (inactive)	95	83	83	79	85	80	122	102	86	95	110	96	69	82	99	92	108	93	105
CO[C@H]1[C@@H](OC)C[C@H](C)[C@@H](OC)C2=CC(=O)C=C(NC(=O)/C(C)=C/C=C/[C@H](OC)[C@@H](OC(N)=O)/C(C)=C/[C@@H]1C)C2=O	99% (inactive)	104	80	72	124	93	96	121	–	–	–	108	106	85	85	92	94	86	101	100
NC(=O)c1ccc2[nH]c(-c3ccc(Oc4ccc(Cl)cc4)cc3)nc2c1	97% (inactive)	91	72	112	100	82	66	123	118	83	72	105	85	74	84	92	84	106	97	86
CO[C@@H]1[C@H](N(C)C(=O)c2ccccc2)C[C@H]2O[C@]1(C)n1c3ccccc3c3c4c(c5c6ccccc6n2c5c31)C(=O)NC4	95% (inactive)	92	24	12	16	88	70	110	115	79	57	8	5	47	56	63	50	–	84	10

Reference: ChEMBL document CHEMBL2218924, “A broad activity screen in support of a chemogenomic map for kinase signalling research and drug discovery” (Biochem J, 2013)
